This is a sample that favours compounds with a hit; in the whole collection about 31% have one here.
CYP2C9 inh: inhibitors of human CYP2C9; CYP2C9 Supersomes, luciferin-H conversion, luminescence; 96,000 compounds, 20% hits; P11712; inhibition, % at 5 µM;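 active = blocking of liver enzyme CYP2C9 beyond about 50% at 5 µM, limit read from the data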
CYP2C19 act: increases human CYP2C19 enzyme activity; P33261; recombinant CYP2C19, luciferin-H EGE luminescence; stronger effect = higher value; 0 = fully inhibited enzyme, 1 = untreated enzyme; activation factor at 5 µM; 96,000 tested, under 10 active; AID 1025;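 active = activation factor of at least 2 at 5 µM in the primary screen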;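 also: 0 = wells with 2.5 mM tranylcypromine and 1 = vehicle-only wells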
Target sequence (P33261 whole entry, looked up): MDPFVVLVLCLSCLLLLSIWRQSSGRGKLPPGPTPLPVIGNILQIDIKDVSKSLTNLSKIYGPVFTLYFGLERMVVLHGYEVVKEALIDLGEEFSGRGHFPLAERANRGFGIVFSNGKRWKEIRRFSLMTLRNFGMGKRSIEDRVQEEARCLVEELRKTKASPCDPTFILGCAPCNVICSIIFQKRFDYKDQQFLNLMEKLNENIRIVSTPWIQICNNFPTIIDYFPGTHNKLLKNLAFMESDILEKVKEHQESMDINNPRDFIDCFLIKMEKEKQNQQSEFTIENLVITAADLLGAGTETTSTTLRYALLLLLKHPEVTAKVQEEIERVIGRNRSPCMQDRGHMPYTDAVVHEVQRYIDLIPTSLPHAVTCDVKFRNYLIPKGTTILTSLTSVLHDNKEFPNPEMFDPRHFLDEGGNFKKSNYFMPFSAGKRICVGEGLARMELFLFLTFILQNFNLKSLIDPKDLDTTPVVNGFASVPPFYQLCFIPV
CYP2C9 act: activators of human CYP2C9; P11712; AID 1024; 96,000 compounds, 1.4% hits; activation factor at 5 µM; recombinant CYP2C9, luciferin-H conversion, luminescence; stronger effect = higher value; factor 1 = untreated enzyme, 0 = blocked;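 active = activation factor of 2 or more for CYP2C9 at a 5 µM dose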;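 also: 0 = sulfaphenazole-blocked wells and 1 = vehicle-only wells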
CYP2C19 inhib: blocks human cytochrome P450 2C19; inhibition, % at 5 µM; CYP2C19 Supersomes, luciferin-H EGE luminescence, 30 min; 96,000 compounds, 21% hits; P33261;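 active = CYP2C19 inhibition above a set limit at 5 µM in the primary screen, cut at about 50% in these data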;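 also: plate controls were negative control wells for no effect and 2.5 mM tranylcypromine positive control for full effect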
* = called active by the depositor.

SMILES | CYP2C9 inh | CYP2C19 act | CYP2C9 act | CYP2C19 inhib
CCC1CCCCN1S(=O)(=O)c1ccc(S(=O)(=O)N(Cc2cccs2)C2CC2)cc1 (stereo unspecified) | 71.3* | 0.3 | 0.3 | 69.4*
CC(=O)c1cccc(NC(=O)c2cccc(S(=O)(=O)N(C)C)c2)c1 | -2.5 | 1 | 1 | 0.0
CCOc1ccc(N(CC(=O)Nc2ccc(OC)cc2)S(C)(=O)=O)cc1 | 19.5 | 0.9 | 0.8 | 11.4
N#Cc1c(SCC(=O)O)nc(-c2ccccc2)c2c1CCCC2 | 29.1 | 1 | 0.7 | -0.2
O=C(O)c1ccccc1NS(=O)(=O)c1cccc2cccnc12 | -4.9 | 1 | 1 | -3.1
O=C(CN1CCc2ccccc2C1)Nc1ccc(Br)cc1 | 42.3 | 0.1 | 0.6 | 89.6*
Cc1[nH]nc2c1C1(C(=O)N(Cc3ccc(Cl)cc3)c3ccccc31)C(C#N)=C(N)O2 (stereo unspecified) | 92.0* | 0.1 | 0.1 | 88.8*
COc1ccc(-c2cnn(-c3ccccc3)c2N)cc1OC | -120.3 | 0.7 | 2.2* | 29.7
COC(=O)CSc1nnc2c3c4c(sc3nc(-n3nc(C)cc3C)n12)COC(C)(C)C4 | 28.1 | 0.9 | 0.7 | 6.4
Cc1c(O)ccc2c3c(c(=O)oc12)CCCC3 | -199.3 | 0.3 | 3* | 68.7*
COc1ccc(CCNC2=C(Cl)C(=O)N(CCc3ccccc3)C2=O)cc1OC | 58.3* | 0.4 | 0.4 | 60.4*
c1ccc(Cn2nnnc2CN2CCOCC2)cc1 | -6.2 | 0.9 | 1.1 | 12.1
O=C(O)c1ccc(CSc2nnc(-c3ccco3)o2)cc1 | 38.0 | 1.1 | 0.6 | -5.8
COc1ccc(/C=N/Nc2ncnc3scc(-c4ccccc4)c23)cc1OC | -16.3 | 0.8 | 1.2 | 18.6
CCOC(=O)CSc1nnc(N)s1 | 14.7 | 0.9 | 0.9 | 12.4
CCOC(=O)N1CCN(C(=O)c2ccc3c(=O)n(CCc4ccccc4)c(=S)[nH]c3c2)CC1 | 71.1* | 0.3 | 0.3 | 71.8*
Fc1c(F)c(C(F)(F)F)c(F)c(F)c1N/N=C\c1cccs1 | 5.3 | 1 | 0.9 | 1.6
Cc1cc(NC(=O)COC(=O)C2CCN(S(=O)(=O)c3c(Cl)cccc3Cl)CC2)no1 | 42.4 | 0.6 | 0.6 | 42.5
O=C(Nc1ccccc1)c1ccc(N2CCN(c3ccccc3)CC2)c(S(=O)(=O)N2CCOCC2)c1 | 76.5* | 0.4 | 0.2 | 58.2*
COc1cccc(OC)c1C(=O)Nc1cc(Cl)ccc1N1CCOCC1 | 61.7* | 0.6 | 0.4 | 41.4
Cc1ccc(-c2cc(NC(=O)CCl)n(-c3ccccc3)n2)cc1 | 75.0* | 0 | 0.3 | 96.4*
Cc1ccc(C(=O)CSC2=C(C#N)C(c3ccco3)C3=C(CC(C)(C)CC3=O)N2)cc1 (stereo unspecified) | 87.7* | 0.1 | 0.1 | 88.4*
Cc1ccc(C)c2[nH]c(=O)c(CCNC(=O)C(C)(C)C)cc12 | 7.0 | 0.7 | 0.9 | 34.3
O=C(NCCO)c1cccc(S(=O)(=O)N2CCCCC2)c1 | -14.4 | 1 | 1.1 | -2.6
O=C1CS/C(=N\C(=O)N2c3ccccc3Sc3ccccc32)N1 | 67.6* | 1.1 | 0.3 | -7.5
SMILES | CYP2C9 inh | CYP2C19 act | CYP2C9 act | CYP2C19 inhib
Cc1ccc2[nH]c(=O)c(CN(Cc3ccccc3Cl)C(=O)N3CCOCC3)cc2c1 | 71.7* | 0.2 | 0.3 | 82.4*
Cc1cc(C)cc(-n2nnc(C(=O)NCc3ccccc3Cl)c2N)c1 | -175.5 | 0.9 | 2.8* | 8.3
CC(C)(C)c1cc(C(=O)NCc2ccco2)ccn1 | -12.1 | 1 | 1.1 | -4.8
COc1cccc(-c2ccc(C#N)c(SCC(=O)NCCc3cccc(Cl)c3)n2)c1 | 64.0* | 0.2 | 0.4 | 82.5*
O=C(c1ccco1)c1cn[nH]c1-c1ccc(Cl)cc1O | 50.8* | 0.1 | 0.5 | 92.1*
CCC(C)Nc1nc2c(c(=O)n(C)c(=O)n2C)n1Cc1ccc(F)cc1 (stereo unspecified) | 49.0 | 0.8 | 0.5 | 23.6
O=C(NC(NC(=S)Nc1ccc(Cl)c(Cl)c1)C(Cl)(Cl)Cl)c1ccco1 (stereo unspecified) | 99.7* | 0.3 | 0 | 72.2*
Cc1cc(Nc2ccc(F)cc2C)n2nc(C)nc2n1 | -12.6 | 1.2 | 1.1 | -18.9
c1ccc(OCCCCN2CCOCC2)cc1 | 1.4 | 0.6 | 1 | 35.6
CC(OC(=O)c1cccs1)C(=O)NCc1cccs1 (stereo unspecified) | 62.0* | 0 | 0.4 | 95.2*

Assay outcomes from PubChem.
